The results in this text go back to PubChem BioAssay (NCI).

About 83,000 compounds went through this panel and 20% of them were active in at least one assay; those are over-represented in the sample as a whole.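 For each line, cells grew in 96-well plates with the test compound present at a single concentration for 48 hours.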 A number with no mark means an inactive call. Activity calls are given as the source filed them. The calls were made as follows: active = growth percent below 10; inactive = the rest.

What all share (assay): NCI-60 one-dose screen, 48 h (100 = growth as untreated, 0 = no growth, -100 = all killed)
Test [1] relates to HCT-15 colon. The conditions noted are these: 10 µM.
Test [2] has as its system HT29 colon. The conditions noted are these: 10 µM.
In test [3] the test system is SNB-75 CNS. Conditions: 10 µM.
For test [4], the system named is SNB-19 CNS. Conditions: 10 µM.
In test [5] the test system is U251 CNS. Conditions: 10 µM.
Test [6] has as its system PC-3 prostate. The conditions noted are these: 10 µM.
In test [7] the test system is SK-MEL-5 melanoma. Conditions: 10 µM.
In test [8] the test system is UACC-62 melanoma. Conditions: 10 µM unless noted.
For test [9], the system named is LOX IMVI melanoma. Conditions: 10 µM.
For test [10], the system named is SK-MEL-28 melanoma. Conditions: 10 µM.

For the compound `CC(=Nc1ccccc1)C1=C(O)C(Cc2cccc(F)c2)NC1=O` (stereo not given), the growth in test [1] is 8.21% (active); in [2], -12.1% (active); in [3], 78.3%; in [4], 36.2%; in test [5], 10.8%; in [6], 19.2%. Further, the growth in test [7] is 1.57% (active); in [8], 32.9%; in test [9], 5.05% (active); in test [10], 63.5%.
Take `CC(C)CCOC(=O)c1ccccc1`: the growth in test [1] is 111%; in [2], 108%; in test [3], 95.6%; in test [4], 105%; in test [5], 97.5%; in test [6] it was 97.9%. The growth in [7] was 105%; in test [8], 104%; in test [9], 101%; in test [10] it was 103%.
For the compound `CC(=O)OCCC(C)CCC=C(C)C` (stereo not given), the growth in test [1] is 92.5%; in [2] it was 105%; in [3], 95.9%; in test [4], 103%; in test [5] it was 102%; in test [6] it was 92.3%. Also, the growth is 101% in [7], 97.8% in [8], 103% in [9] and 113% in test [10].
With `COC(=O)c1ccc(NC(=O)CCl)cc1`, the growth in [1] was 61.7%; in test [2], 76.3%; in test [3], 83%; in [4] it was 92.7%; in test [5], 26.2%; in test [6], 78.2%. Besides, the growth in test [7] is 80.6%; in [8], 72.2%; in test [9], -19.8% (active); in test [10] it was 101%.
In the case of `O=C1Cc2cc(O)ccc2O1`, the growth in test [1] is 117%; in test [2] it was 104%; in [3], 86%; in test [4], 107%; in [5] it was 103%; in test [6], 107%. Moreover, the growth in [7] is 101%; in [8], 101%; in test [9], 83.1%; in test [10] it was 108%.
Consider `CCOC(=O)c1ccc(Nc2sc(C(=O)c3cccc([N+](=O)[O-])c3)c(N)c2C#N)cc1`, for which the growth in [1] is 32.3%; in test [2] it was 8.29% (active); in test [3], -6.96% (active); in test [4], 48.8%; in [5], 11.5%; in test [6], 31.1%. The growth was 10.9% in test [7], 28.6% in test [8], 39.5% in test [9] and 63.1% in test [10].
Turning to `CCC(=O)Oc1ccc(OC)cc1`, the growth in test [1] is 105%; in [2], 105%; in test [3], 90.7%; in [4], 104%; in test [5] it was 98.3%; in [6] it was 110%. The growth was 107% in test [7], 99.8% in [8], 105% in test [9] and 112% in [10].
On to `Nc1ccc(N=Nc2ccc(O)cc2)c(N)n1`, for which the growth in test [1] was 64.5%; in test [2], 103%; in test [3], 82.5%; in test [4], 98.1%; in test [5], 76.6%; in test [6], 60.7%. Moreover, the growth was 73.3% in test [7], 41% in [8], 79.4% in test [9] and 89.2% in [10].
In the case of `O=C(N/N=C\c1cc(Br)cc(Br)c1O)N/N=C/c1cc(Br)cc(Br)c1O`, the growth in test [1] was 33.6%; in test [2] it was 105%; in test [3], 49%; in test [4], 68.2%; in test [5] it was 46.1%; in [6] it was -1.34% (active). Further, the growth is 45.3% in [7], 39% in [8], 50.5% in test [9] and 81.9% in test [10].
With `COc1cc([C@@H]2c3cc4c(cc3[C@H](O)[C@H]3COC(=O)[C@H]23)OCO4)cc(OC)c1OC`, the growth in [1] was 10.4%; in test [2], 4.93% (active); in test [3], 30.6%; in test [4], 34.7%; in test [5], 16.5%; in [6], 23.3%. Besides, the growth in [7] was -25% (active); in test [8], 40.5%; in test [9] it was 22%; in [10], 58.8%.
On to `O=C(/C(=N/O)c1ccccc1)c1ccccc1`, for which the growth in test [1] is 96.8%; in [2], 117%; in [3] it was 85.4%; in [4], 100%; in [5] it was 94.6%; in test [6], 94.9%. Moreover, the growth in [7] is 97.4%; in [8] it was 88.3%; in [9], 105%; in [10] it was 105%.
`CCCCC(CC)COC(C)=O` (stereo not given): the growth in [1] was 109%; in test [2], 111%; in [3], 91.2%; in test [4], 106%; in test [5], 99.6%; in [6] it was 97%. Also, the growth is 105% in test [7], 103% in test [8], 97.4% in test [9] and 108% in test [10].
Take `O=[N+]([O-])c1ccc(-c2ncc(-c3ccc(Br)cc3)o2)cc1`: the growth in test [1] was 96.5%; in test [2], 98.3%; in test [3] it was 122%; in test [4], 99.9%; in test [5], 95.8%; in [6], 89.8%. For the same compound, the growth in [7] was 89.4%; in test [8], 93.3%; in test [9], 104%; in [10], 114%.
